# Measured values published in publication PMC5700166.
# Residue numbers refer to the chain shown, from its start.
# Key:
# Assay in all cases: protein-binding microarray (PBM); PBM: ~300 nM protein, 6 mM HEPES pH 7.8, 80 mM KCl, 0.5 mM EDTA, 0.5 mM EGTA, 6% glycerol, 35 ng/ul poly-dIdC, 1% milk, 1 h, room temperature; Ap Aiptasia and Nv Nematostella (sea anemones) / Co Capsaspora / Aq Amphimedon (sponge) / Dm Drosophila / Hu human; RHD is the Rel homology domain; high values mean tight binding
# Conditions in all cases: dsDNA, one strand shown
# [1] = molecular target: T1, GST-Ap-NF-kB RHD (Exaiptasia pallida (Aiptasia), UniProt A0A913YAJ5 2-422)
# T1 sequence: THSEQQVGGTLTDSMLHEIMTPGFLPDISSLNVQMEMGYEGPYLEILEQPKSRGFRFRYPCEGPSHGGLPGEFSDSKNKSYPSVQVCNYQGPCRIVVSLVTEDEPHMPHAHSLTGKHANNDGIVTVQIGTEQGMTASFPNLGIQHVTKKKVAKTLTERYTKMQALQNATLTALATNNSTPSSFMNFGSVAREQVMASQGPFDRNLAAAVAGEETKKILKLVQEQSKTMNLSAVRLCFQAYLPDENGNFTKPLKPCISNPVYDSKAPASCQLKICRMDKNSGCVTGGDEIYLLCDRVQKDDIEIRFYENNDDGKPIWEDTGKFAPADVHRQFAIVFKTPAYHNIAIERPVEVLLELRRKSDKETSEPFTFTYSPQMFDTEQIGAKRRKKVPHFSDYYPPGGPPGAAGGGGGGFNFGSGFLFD
# [2] = molecular target: T2, GST-Nv-NF-kB (Cys allele) (Nematostella vectensis, UniProt E5G601 2-411)
# T2 sequence: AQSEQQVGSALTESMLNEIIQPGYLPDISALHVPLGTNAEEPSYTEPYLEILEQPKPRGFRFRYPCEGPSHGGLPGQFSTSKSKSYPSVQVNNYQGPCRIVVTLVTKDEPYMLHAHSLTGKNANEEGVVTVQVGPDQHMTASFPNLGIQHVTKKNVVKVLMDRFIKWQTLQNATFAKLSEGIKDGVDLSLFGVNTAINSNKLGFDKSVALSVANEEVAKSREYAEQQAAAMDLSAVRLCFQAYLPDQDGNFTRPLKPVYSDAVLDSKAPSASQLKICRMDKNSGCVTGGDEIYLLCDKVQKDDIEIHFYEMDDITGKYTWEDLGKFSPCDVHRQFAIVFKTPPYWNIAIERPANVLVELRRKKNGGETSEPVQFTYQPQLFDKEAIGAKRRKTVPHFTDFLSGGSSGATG
# [3] = molecular target: T3, GST-Nv-NF-kB (Ser allele) (Nematostella vectensis, UniProt A7UNT2 2-411)
# T3 sequence: T2 sequence with Q21R, C66S, S207N, E215Q, V217A, E225K, A268E, D399E
# [4] = molecular target: T4, GST-Co-NF-kB (Capsaspora owczarzaki, UniProt F1ARL5 200-546)
# T4 sequence: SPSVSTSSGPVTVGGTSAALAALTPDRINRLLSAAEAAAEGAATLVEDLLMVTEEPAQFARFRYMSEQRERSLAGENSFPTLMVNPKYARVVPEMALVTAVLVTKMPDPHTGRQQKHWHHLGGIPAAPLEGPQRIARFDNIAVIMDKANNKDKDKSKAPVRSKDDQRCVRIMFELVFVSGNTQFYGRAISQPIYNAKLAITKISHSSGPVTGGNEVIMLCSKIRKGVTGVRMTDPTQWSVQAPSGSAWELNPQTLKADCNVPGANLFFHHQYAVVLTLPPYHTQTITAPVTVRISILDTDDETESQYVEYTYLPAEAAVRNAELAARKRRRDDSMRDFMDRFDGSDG
# [5] = molecular target: T5, GST-Dm-Relish (Drosophila melanogaster, UniProt Q94527 99-473)
# T5 sequence: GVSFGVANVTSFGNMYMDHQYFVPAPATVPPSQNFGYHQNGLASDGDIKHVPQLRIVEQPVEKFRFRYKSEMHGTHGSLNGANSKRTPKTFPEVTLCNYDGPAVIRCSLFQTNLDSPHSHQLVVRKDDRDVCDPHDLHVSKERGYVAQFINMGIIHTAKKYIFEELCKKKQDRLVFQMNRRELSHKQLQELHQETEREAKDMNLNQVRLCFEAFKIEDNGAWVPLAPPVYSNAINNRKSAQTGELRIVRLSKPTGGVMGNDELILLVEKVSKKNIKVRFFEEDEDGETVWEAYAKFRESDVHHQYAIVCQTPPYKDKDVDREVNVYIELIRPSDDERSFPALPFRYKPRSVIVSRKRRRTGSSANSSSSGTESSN
# [6] = molecular target: T6, GST-Aq-NF-kB (Amphimedon queenslandica, UniProt A9Y5G7 2-389)
# T6 sequence: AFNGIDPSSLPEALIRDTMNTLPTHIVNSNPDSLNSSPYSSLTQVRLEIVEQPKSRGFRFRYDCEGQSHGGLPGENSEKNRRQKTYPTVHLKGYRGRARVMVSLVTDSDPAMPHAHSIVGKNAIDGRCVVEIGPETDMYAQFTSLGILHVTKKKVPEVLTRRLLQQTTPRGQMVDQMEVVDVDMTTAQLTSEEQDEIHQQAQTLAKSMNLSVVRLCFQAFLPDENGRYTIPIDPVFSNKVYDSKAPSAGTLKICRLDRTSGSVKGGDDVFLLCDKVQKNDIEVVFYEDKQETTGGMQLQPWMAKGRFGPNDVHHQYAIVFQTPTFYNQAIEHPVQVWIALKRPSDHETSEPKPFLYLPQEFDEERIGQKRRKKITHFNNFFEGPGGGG
# [7] = molecular target: GST-Hu-p50 (Homo sapiens, UniProt P19838 7-356)
# GST-Hu-p50, sequence (P19838 7-356): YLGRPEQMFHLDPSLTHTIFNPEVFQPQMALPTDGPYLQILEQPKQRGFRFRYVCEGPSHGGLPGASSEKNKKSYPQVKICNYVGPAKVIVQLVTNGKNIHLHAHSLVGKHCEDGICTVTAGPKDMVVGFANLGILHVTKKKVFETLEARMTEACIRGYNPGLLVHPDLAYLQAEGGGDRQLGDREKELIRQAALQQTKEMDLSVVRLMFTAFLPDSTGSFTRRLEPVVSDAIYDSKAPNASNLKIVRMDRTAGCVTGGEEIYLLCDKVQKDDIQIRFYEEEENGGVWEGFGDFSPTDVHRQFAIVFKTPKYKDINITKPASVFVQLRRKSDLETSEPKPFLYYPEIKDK
Sequence,binding signal [1] [z-score],binding signal [2] [z-score],binding signal [3] [z-score],binding signal [4] [z-score],binding signal [5] [z-score],binding signal [6] [z-score],binding signal [7] [z-score]
CCGATTAACATCAGGAAGCCCCCTGATGTTAATCGGGTCTTGATTCGCTTGACGCTGCTG,6.62,5.72,3.93,1.49,7.8,7.03,5.74
CCGATTAACATCAGATAATTCCCTGATGTTAATCGGGTCTTGATTCGCTTGACGCTGCTG,5.7,7.58,6.02,4.01,3.74,7.02,4.73
CCGATTAACATCAGGGGAATTAATGATGTTAATCGGGTCTTGATTCGCTTGACGCTGCTG,6.97,9.44,10.2,7.92,7.21,6.31,6.52
CCGATTAACATCAAAAATCCCACTGATGTTAATCGGGTCTTGATTCGCTTGACGCTGCTG,3.51,3.55,2.95,1.65,7.7,3.87,3.73
CCGATTAACATCATGGGGGGTAATGATGTTAATCGGGTCTTGATTCGCTTGACGCTGCTG,3.64,3.18,2.78,5.06,2.79,3.56,3.21
CCGATTAACATCAACGAATCCCCTGATGTTAATCGGGTCTTGATTCGCTTGACGCTGCTG,6.25,6.07,8.58,2.93,4.84,3.82,5.69
CCGATTAACATCAGGGGAAAACATGATGTTAATCGGGTCTTGATTCGCTTGACGCTGCTG,6.62,7.81,9.93,8.6,5.04,6.17,6.18
CCGATTAACATCAAAAGTCCCCGTGATGTTAATCGGGTCTTGATTCGCTTGACGCTGCTG,8.32,8.18,7.85,4.26,9.25,7.44,6.58
CCGATTAACATCAGGGTATACCCTGATGTTAATCGGGTCTTGATTCGCTTGACGCTGCTG,4.43,3.42,2.44,2.48,4.16,6.04,2.22
